DT40 TDP1 CPT: qHTS for Inhibitors of human tyrosyl-DNA phosphodiesterase 1 (TDP1): qHTS in cells in presence of CPT; AID 686979, 2013; Potency, µM (doses to about 46.2 µM), for the others: at the top dose activity change, negative = growth inhibition, actives largely listed as inhibitors; chicken DT40 Tdp1-/-;hTDP1 cells + 20 nM CPT, ATP luminescence, 48 h; 420,000 tested, 12% active; also: potency is read from the fitted curve at half-maximal effect; % is scaled to controls: 0 for no effect and ±100 for the full control effect; nearly all actives have a fitted effect of over 55% in size
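Cell growth measured by CellTiter-Glo luminescence after a minimum 48 h, 37 C compound exposure with 20 nM CPT in Tdp1-knockout DT40 cells stably expressing hTDP1, seeded 400/well; qHTS titration format.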
TDP1 inh: qHTS Assay for Inhibitors of Tyrosyl-DNA Phosphodiesterase (TDP1) | Tyrosyl-DNA phosphodiesterase 1 (Homo sapiens), Q9NUW8 | recombinant TDP1, AlphaScreen DNA substrate cleavage | Potency, µM (series often up to 130 µM), inactives show at the highest dose activity change, negative = inhibition, usual class: inhibitors | 350,000 tested, 0.28% active | AID 485290, 2010; also: potency is read from the fitted curve at half-maximal effect; % is scaled to controls: 0 for no effect and ±100 for the full control effect; nearly all actives have a fitted effect of over 40% in size
Target sequence (Q9NUW8 whole entry, looked up): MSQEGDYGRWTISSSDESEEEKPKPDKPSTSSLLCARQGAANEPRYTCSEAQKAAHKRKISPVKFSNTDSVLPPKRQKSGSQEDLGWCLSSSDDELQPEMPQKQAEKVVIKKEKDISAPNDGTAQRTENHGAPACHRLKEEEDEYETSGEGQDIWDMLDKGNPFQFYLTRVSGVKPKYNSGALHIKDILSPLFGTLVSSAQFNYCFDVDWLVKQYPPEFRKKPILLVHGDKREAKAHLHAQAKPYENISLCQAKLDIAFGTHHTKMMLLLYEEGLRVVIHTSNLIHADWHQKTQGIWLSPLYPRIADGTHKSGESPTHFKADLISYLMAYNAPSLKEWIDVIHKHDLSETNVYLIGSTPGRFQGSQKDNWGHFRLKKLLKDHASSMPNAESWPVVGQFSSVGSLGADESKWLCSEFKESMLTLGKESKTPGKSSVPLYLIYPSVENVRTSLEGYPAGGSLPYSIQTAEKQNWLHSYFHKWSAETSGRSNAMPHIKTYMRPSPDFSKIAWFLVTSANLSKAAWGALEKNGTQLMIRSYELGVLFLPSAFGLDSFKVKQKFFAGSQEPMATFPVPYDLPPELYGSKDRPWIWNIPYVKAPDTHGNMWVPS
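Enzyme-compound mixtures sat 15 min at room temperature, followed by a 5 min reaction with 15 nM final substrate and 10 min with AlphaScreen beads. Recombinant human Tdp1 was used at 1 nM final.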
TGFb SMAD3 inh: qHTS for Inhibitors of TGF-b; HepG2 CAGA-GFP TGF-b/SMAD3 reporter, GFP fluorescence, 18 h; TGF-beta stimulated, 500 pg/mL final; 410,000 tested, 1.2% active; AID 588855, 2011; Potency, µM (titrated, usually from 46.1 µM), inactives show at the top dose activity, negative = inhibition, usual class: inhibitors; also: potency is read from the fitted curve at half-maximal effect; % is scaled to controls: 0 for no effect and ±100 for the full control effect; nearly all actives have a fitted effect of over 65% in size
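Cell-based qHTS in HEPG2 carrying a CAGA-GFP Smad reporter; compounds added before 500 pg/mL final TGF-beta, 18 h incubation at 37 degrees C, GFP fluorescence quantified per cell by imaging cytometry.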
IL-1B inflam inh: qHTS for Inhibitors of Inflammasome Signaling: IL-1-beta AlphaLISA Primary Screen. 360,000 tested, 4.7% active. activity change, % at 57.5 µM. THP-1 LPS/ATP IL-1B secretion, AlphaLISA, 16 h; hits give low values; in the data active = activity change below about -50%; inconclusive = mostly about -30% to -49%; also: % is scaled to controls: 0 for no effect and ±100 for the full control effect
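Secreted IL-1B measured by AlphaLISA bead assay after 16 h compound exposure of THP-1 cells; compounds (final up to 57.5 uM) added 1 h before LPS (250 ng/mL) and ATP (1.25 mM) stimulation; lower signal means less secretion.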
TDP1 cell noCPT: qHTS for Inhibitors of human tyrosyl-DNA phosphodiesterase 1 (TDP1): qHTS in cells in absence of CPT. DT40 Tdp1-/- hTDP1 cells, no CPT, ATP luminescence, 48 h. Potency, µM (highest dose often 46.2 µM), for the others: at the top dose activity change, negative = growth inhibition, actives largely listed as inhibitors. 420,000 tested, 15% active. AID 686978, 2013; also: potency is read from the fitted curve at half-maximal effect; % is scaled to controls: 0 for no effect and ±100 for the full control effect; nearly all actives have a fitted effect of over 55% in size
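Growth kinetics read by CellTiter-Glo luminescence after ≥48 hr at 37 °C. Cells: DT40 Tdp1-/- stably carrying human TDP1, 400 per well, compound exposure in the absence of CPT (DMSO vehicle).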
HepG2 viability: qHTS for Inhibitors of TGF-b: Cytotox Counterscreen. HepG2 CAGA-GFP viability, ATP luminescence, 18 h. Potency, µM (titrated, usually from 46.1 µM), for the others: at the highest dose activity change, negative = cytotoxicity, actives largely listed as cytotoxic. 410,000 tested, 0.76% active. AID 588856, 2011; also: potency is read from the fitted curve at half-maximal effect
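HepG2 CAGA-GFP cells (1000/well, DMEM with 1% FBS) received compound, then TGF-beta at 500 pg/mL final, and were incubated 18 hours at 37 degrees C. Viability was read by CellTiter-Glo luminescence. Media-only wells were set as complete cell-killing and DMSO as no toxicity.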
Numbers without * were called inactive; ? = inconclusive; . = no result given; ! = not active in a repeat; [ ] = another dose, or the depositor's remark. Shown are actives, neighbours in structure and some others; about 18% of the full set was active somewhere. Unless noted, calls follow the shape of the dose curve; as a rule, active = well fitted curve in the direction sought with a large enough effect; inconclusive = small, poorly fitted or top-dose-only effect, or another doubt; inactive = no such curve, though single readings can be large; an effect the other way counts as inactive or inconclusive.

SMILES	DT40 TDP1 CPT	TDP1 inh	TGFb SMAD3 inh	IL-1B inflam inh	TDP1 cell noCPT	HepG2 viability
CN(Cc1ccccc1)c1nc(N)c([N+](=O)[O-])c(NCc2ccccc2)n1	?	3%	?	-51*	?	-45%
CC1CC(C)CN(C2CCCCC2NS(=O)(=O)c2ccc(Cl)cc2)C1 (centres undefined)	?	.	2%	45	23µM*	1%
COc1ccc(NC(=O)CN2CCN(CC(=O)Nc3ccccc3Cl)CC2)cc1Cl	15µM*	3%	-17%	-51*	12µM*	-17%
CC(C)N(C)c1ncnc2c1ncn2[C@H]1CN(C2CCCC2)C[C@@H](CO)O1	-23%	.	9%	22	-25%	-1%
CN(C)/[N+]([O-])=N/Oc1ccc([N+](=O)[O-])cc1C(F)(F)F	.	.	-1%	.	.	-33%
CCOc1cccc(/C=N/NC(=O)c2cc(C3CC3)[nH]n2)c1O	?	0%	-2%	94	23µM*	-23%
Cc1occc1C(=O)NNC(=S)NC(=O)COc1ccc(Cl)cc1Cl	?	9%	-8%	7	18µM*	-3%
Cc1nc(C)n(CC(=O)N2CCCC(C(=O)c3ccc(Cl)cc3C)C2)n1 (centres undefined)	0.41µM*	.	-2%	5	18µM*	4%
CC(=O)C1=C(c2ccc(Cl)cc2)N(C(C)=O)n2c(nnc2C2CCCCC2)S1	13µM*	-3%	5%	.	?	3%
Oc1c(CN2CCOCC2)cc(CN2CCOCC2)c(O)c1O	18µM*	.	4%	14	?	-9%
O=C(Nc1ccc2oc(-c3ccccc3Cl)nc2c1)c1ncn[nH]1	-8%	0%	8%	-1	1%	4%
Cc1ccc(S(=O)(=O)N2CCN(c3ccc([N+](=O)[O-])c(Sc4nncn4C)c3)CC2)cc1	?	1%	-20%	-9	?	6%
Cc1cc2c(cc1C)N(C(=O)CCl)CCN2C(=O)CCl	0.46µM*	.	?	-100*	0.58µM*	-111%
Cc1ccc(NC(=O)CN(C)C(=O)c2n[nH]c(=O)c3ccccc23)cc1	-3%	1%	-20%	9	-2%	-5%
Cc1ccc2sc(N(CCN(C)C)C(=O)c3ccc4ccccc4c3)nc2c1C	?	11%	?	-23	-18%	-2%
COc1ccc(CCN2C(=O)NC(NC(=O)c3ccccc3OC)(C(F)(F)F)C2=O)cc1OC (centres undefined)	?	2%	-13%	.	?	-11%
COc1cc(CC(=O)OCC(=O)N2CC(=O)Nc3ccccc32)cc(OC)c1OC	28%	-1%	-4%	0	19%	-1%
CN(C)S(=O)(=O)c1ccc(C(=O)OCC(=O)NCc2ccco2)cc1	31%	60µM*	0%	15	5%	-3%
CC(C)(C)NC(=O)[C@@H]1C[C@@H]2CCCC[C@@H]2CN1C[C@@H](O)[C@H](Cc1ccccc1)NC(=O)[C@H](CC(N)=O)NC(=O)c1ccc2ccccc2n1	?	19%	?	-61*!	15µM*	-43%
CCC(=O)C1=C(c2ccc(Cl)cc2)N(C(=O)CC)n2c(C)nnc2S1	8.2µM*	-3%	6.3µM*	.	7.3µM*	-29%
COc1ccc(N(C(=O)c2snc(C(N)=O)c2N)C(C(=O)NCc2ccccc2)c2ccc(O)cc2)cc1OC (centres undefined)	-2%	10%	30%	28	?	12%
CCN(CC(=O)Nc1c(F)cccc1F)C(=O)Cn1[nH]c(=O)c2ccccc2c1=O	?	0%[56.1 µM]	0%	0	3%	-9%
CC(=O)ON1C(C)(C)CC(OC(=O)c2ccccc2)CC1(C)C	21µM*	4%	-2%	16	-27%	-18%
Cc1ccccc1NC(=O)CCC(=O)N1CC(C)Sc2ccccc21 (centres undefined)	?	3%	-16%	.	?	-7%
Cc1c(C(=O)NCC(C)C)sc2ncnc(NCC3CCCO3)c12 (centres undefined)	4%[9.04 µM]	.	.	.	-9%	.
SMILES	DT40 TDP1 CPT	TDP1 inh	TGFb SMAD3 inh	IL-1B inflam inh	TDP1 cell noCPT	HepG2 viability
CN(C)C1=NC[C@H](Cc2ccccc2)N1CC1CCCCCC1	5.8µM*	-3%	6%	-12	15µM*	-4%
O=C(NCCC(=O)N1CCN(S(=O)(=O)c2ccccc2F)CC1)Nc1ccccc1	-2%	0%	-3%	2	6%	2%
Cc1cc(C(=O)OC(C)C(=O)Nc2nc(-c3ccccc3)cs2)c(C)o1 (centres undefined)	-3%	5%	?	10	-15%	-26%
COc1ccc(-c2cc(=O)c3c(O)cc(O)cc3o2)cc1	?	6%	10µM*	?	24µM*	-57%
Cc1ccc(C(=O)O)cc1-c1ccc(C=C2C(=O)c3ccccc3C2=O)o1	9%	-2%	-3%	10	-2%	-12%
O=C(c1ccccc1)N1CCN(c2ncnc3sc4c(c23)CCC4)CC1	21µM*	2%	0%	0	23µM*	-24%
CCNC(=O)c1cc2c(c(-c3cccc(-c4cccnc4)c3)n1)[C@H](CCO)N(S(C)(=O)=O)C2	4.6µM*	.	.	41	4.1µM*	.
Cc1cc(C)cc(Nc2cc(C(=O)NCc3ccccc3)c3ccccc3n2)c1	23µM*	-5%	?	.	21µM*	-14%
c1ccc(C2=Nn3c(nnc3-c3cccs3)SC2)cc1	2%	.	0%	.	?	-37%
COC(=O)c1[nH]c2ccc(F)cc2c1NS(=O)(=O)c1ccc(OC)cc1	3.3µM*	5%	?	41	3.3µM*	-13%
COc1ccc2ccccc2c1C(=O)/C=C\c1ccoc1	?	-1%	-2%	-56*	?	9%

Bioassay records as filed in PubChem.
